FBA Mtb inh: inhibitors of M. tuberculosis fructose-bisphosphate aldolase | P9WQA3 | actives 2.3% (n = 360,000) | purified M. tuberculosis FBA, fluorescence read-out | inhibition, % at 1 µM | AID 588726
Target sequence (P9WQA3 whole entry, looked up): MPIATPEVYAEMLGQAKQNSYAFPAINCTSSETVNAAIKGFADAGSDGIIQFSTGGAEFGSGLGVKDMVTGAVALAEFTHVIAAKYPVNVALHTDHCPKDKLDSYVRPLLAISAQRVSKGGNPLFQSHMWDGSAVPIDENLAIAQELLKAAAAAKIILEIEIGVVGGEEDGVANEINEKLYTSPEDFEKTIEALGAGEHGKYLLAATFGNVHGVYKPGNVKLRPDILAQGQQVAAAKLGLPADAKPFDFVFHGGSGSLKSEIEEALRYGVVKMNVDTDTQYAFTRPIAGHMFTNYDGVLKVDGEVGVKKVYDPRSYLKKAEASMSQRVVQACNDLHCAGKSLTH
Mtb BioA inh: inhibitors of Mycobacterium tuberculosis BioA enzyme; purified M. tuberculosis BioA enzyme, plate reader; inhibition, % at 9.99 µM; actives 0.096% (n = 360,000); AID 602481; in the data active means inhibition above about 40%
GDH-TPI counter-1: counter-screen for M. tuberculosis FBA inhibitors: GDH-TPI coupled enzymes. inhibition, % at 4.8 µM. actives 1.2% (n = 360,000). GDH-TPI coupled enzyme counterscreen, NADH absorbance. AID 588335; in the data active means inhibition above about 30%
FadD28 FP inh: M. tuberculosis FadD28 bisubstrate binding inhibition | FadD28 bisubstrate probe binding, fluorescence polarization | inhibition, % at 12.5 µM | actives 0.22% (n = 360,000) | AID 588549; in the data active means inhibition above about 8.5%, passing the limit was not always enough
3CLpro inhibitor: SARS-CoV 3CLpro protease inhibition. P0C6X7. recombinant SARS-CoV 3CLpro, quenched FRET peptide cleavage. inhibition, % at 6 µM. actives 0.14% (n = 290,000); in the data active means inhibition above about 12%
Mtb FBA confirm: Mtb FBA inhibition, confirmed; shares compounds with FBA Mtb inh; purified M. tuberculosis FBA, fluorescence read-out; inhibition, % at 1 µM; actives 78% (n = 5,600)
GDH-TPI counter-2: counter-screen for M. tuberculosis FBA inhibitors: GDH-TPI coupled enzyme inhibition. actives 81% (n = 5,600). GDH-TPI coupled enzyme counterscreen, fluorescence. shares compounds with FBA Mtb inh. AID 652141. inhibition, % at 1 µM; in the data active means inhibition above about 10%
Each line names hits and unclear results; the compound was inactive in the other large screens (follow-up assays come after a bar, where shown); ! = not active in a repeat. In the library only some 3.1% were active in any assay of this set; here they are far more common. Unless noted, no stated cut-off is given here; in the data, active means inhibition above about 27%; inactive means the rest.

CCOC(=O)Nc1cc2c(C)cc(=O)oc2cc1C	FBA Mtb inh 28.4 (no result: Mtb BioA inh) | Mtb FBA confirm 53.6 | GDH-TPI counter-2 42.0
COc1ccc2c(c1)cc(C(=O)N[C@@H](CCSC)C(=O)N1CCC(C(=O)O)CC1)n2C	FBA Mtb inh 64 | Mtb FBA confirm inactive | GDH-TPI counter-2 inactive
Fc1ccc(C2CC(c3ccco3)=NN2c2ccccc2)cc1 (configuration not stated)	FBA Mtb inh 60 | Mtb FBA confirm active | GDH-TPI counter-2 active
CCOC(=O)c1oc2ccc(OC)cc2c1NC(=O)CN1CCN(C)CC1	FBA Mtb inh 40 (no result: Mtb BioA inh) | Mtb FBA confirm inactive | GDH-TPI counter-2 inactive
C[C@@H]1CN([C@@H](C)CO)C(=O)c2cc(NC(=O)Nc3ccc(C(F)(F)F)cc3)ccc2O[C@@H](C)CCCCO[C@@H]1CN(C)Cc1ccc2c(c1)OCO2	none (no result: FBA Mtb inh, GDH-TPI counter-1, FadD28 FP inh, 3CLpro inhibitor)
COc1ccc(NC(=O)Nc2ccc3c(c2)C(=O)N([C@H](C)CO)C[C@H](C)[C@@H](CN(C)S(=O)(=O)c2ccccc2)OCCCC[C@H](C)O3)cc1	none (no result: FBA Mtb inh, GDH-TPI counter-1, FadD28 FP inh, 3CLpro inhibitor)
Nc1c(C(=O)NCCCc2ccccc2)c2nc3ccccc3nc2n1Cc1cccs1	none
Cc1cc(=O)oc2cc(OCC(=O)NCCCN3CCOCC3)ccc12	none
O=[N+]([O-])c1ccc(N2N=C(c3ccco3)CC2c2ccccc2)cc1 (configuration not stated)	none
COC(=O)c1ccc(NC(=S)Nc2ccccc2)cc1	none
CC(=O)Nc1cc(-c2cccc(F)c2)cn2c(-c3ccc(S(C)(=O)=O)cc3)cnc12	FBA Mtb inh 71 (no result: 3CLpro inhibitor) | Mtb FBA confirm active | GDH-TPI counter-2 active
O=C(COc1ccc2c(c1)oc(=O)c1ccccc12)NCCN1CCOCC1	FBA Mtb inh 91 | Mtb FBA confirm 128 | GDH-TPI counter-2 105
COC(=O)c1ccc2c(c1)C(C)(C)C(/C=C/c1ccc(OC)c(OC)c1OC)=[N+]2C	FBA Mtb inh 47 (no result: Mtb BioA inh) | Mtb FBA confirm 78 | GDH-TPI counter-2 57
CO[C@H]1CN(C)C(=O)c2cc(NS(=O)(=O)c3ccc(C)cc3)ccc2OC[C@@H](C)N(C(=O)NC(C)C)C[C@@H]1C	none (no result: FBA Mtb inh, GDH-TPI counter-1, FadD28 FP inh, 3CLpro inhibitor)
COC(=O)C1CCN(C(=O)c2cc(-c3ccco3)nc3ccccc23)CC1	FBA Mtb inh 109 (no result: 3CLpro inhibitor) | Mtb FBA confirm 54 | GDH-TPI counter-2 43
Cc1ccc(C(=O)Nc2cnc3sc(C)nn3c2=O)cc1	none
O=C(O)c1cnc2ccccc2n1	FBA Mtb inh 33 | Mtb FBA confirm 62 | GDH-TPI counter-2 43
CCCCN(CCCC)Cc1cc(=O)oc2cc(OC)c(Cl)cc12	none (no result: GDH-TPI counter-1, 3CLpro inhibitor)
Cn1nc(C(=O)OCc2ccccc2F)c2ccccc2c1=O	none (no result: Mtb BioA inh)
COc1ccc(CC(=O)NCC2CCCCC2)cc1OC	FBA Mtb inh 28 | Mtb FBA confirm inactive | GDH-TPI counter-2 inactive
CC1Oc2ccccc2C=C1/C=N/NC(=O)c1ccccc1 (configuration not stated)	none (no result: Mtb BioA inh)
COc1ccc(CN(C)C[C@@H]2OCCCC[C@H](C)Oc3ccc(NS(=O)(=O)c4ccccc4)cc3C(=O)N([C@@H](C)CO)C[C@@H]2C)cc1	none (no result: FBA Mtb inh, GDH-TPI counter-1, FadD28 FP inh, 3CLpro inhibitor)
C[C@@H]1CN([C@@H](C)CO)C(=O)c2cc(NC(=O)NC3CCCCC3)ccc2O[C@H]1CN(C)S(C)(=O)=O	none (no result: FBA Mtb inh, GDH-TPI counter-1, FadD28 FP inh, 3CLpro inhibitor)
CCn1c(/C=N/n2cnnc2)nc2ccccc21	FBA Mtb inh 28, GDH-TPI counter-1 47 | Mtb FBA confirm 116 | GDH-TPI counter-2 83
C[C@@H]1CN([C@@H](C)CO)S(=O)(=O)c2ccc(-c3cccc(C(=O)N(C)C)c3)cc2O[C@H]1CN(C)C(=O)Cc1ccccn1	none (no result: FBA Mtb inh, GDH-TPI counter-1, FadD28 FP inh, 3CLpro inhibitor)
Cc1cc(-c2ccccc2)n2ncc(C#N)c2n1	FBA Mtb inh 55 | Mtb FBA confirm inactive | GDH-TPI counter-2 inactive
CCOc1ccc(OCCCC(=O)N(C)CC(=O)Nc2ccccc2Br)cc1	none (no result: 3CLpro inhibitor)
COc1cc(/C=C/C(=O)O)ccc1O	none (no result: 3CLpro inhibitor)
CN(C)CCNc1oc(-c2cccc(Cl)c2)nc1C#N	FBA Mtb inh 57 | Mtb FBA confirm inactive | GDH-TPI counter-2 11
Cn1ccc2c(-c3ccc(CO)cc3)cc3c(c21)C1CCC3C1 (configuration not stated)	FBA Mtb inh 81.5 (no result: GDH-TPI counter-1, 3CLpro inhibitor) | Mtb FBA confirm active | GDH-TPI counter-2 active
CC(C)NC(=O)N[C@@H]1C=C[C@@H](CC(=O)NCCN2CCCC2)O[C@H]1CO	none (no result: FBA Mtb inh, GDH-TPI counter-1, FadD28 FP inh, 3CLpro inhibitor)
Cc1ccc(C(=O)N/C(=C\c2ccc(F)cc2)C(=O)NCc2ccncc2)cc1	none
COc1ccc(-c2c3c(=O)n(C)c(=O)n(C)c3cn2-c2ccc(O)cc2)cc1	FBA Mtb inh 45 | Mtb FBA confirm active | GDH-TPI counter-2 189

Compound activity as filed in PubChem.
